Bioassay records as filed in PubChem BioAssay.
The list is not random: actives were taken first. Their share in the collection is about 0.51%.
phage Ecoli inh = E. coli growth loss with phage present; growth absorbance; inhibition, % at 11.9 µM; 360,000 tested, 0.26% active; in the data active means inhibition above about 11%
E coli growth-1 = blocks Escherichia coli growth. 330,000 tested, 0.21% active. OD600 absorbance (test concentration not listed). OD600, 23 h; active compounds read low;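 active means OD600 absorbance below the run mean of sample wells minus 3.6 SD, in any replicate, cut at about 0.56 in these data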
E coli growth-2 = reduces bacterial viability in AddAB counter-screen | inhibition, % at 11.9 µM | 330,000 tested, 0.27% active | E. coli V3065 growth, OD600 absorbance, 18 h;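 active means inhibition above the campaign's mean inhibition across all tested compounds plus 3 SD, cut at about 9.9% in these data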;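 further: uninfected addAB+ strain grown without phage in ampicillin broth; 0% = DMSO wells and 100% = ciprofloxacin 0.95 µg/ml wells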
AddAB inh = less growth of phage-infected E. coli with AddAB; E. coli expressing H. pylori AddAB, absorbance growth; inhibition, % at 11.9 µM; 330,000 tested, 0.29% active; in the data active means inhibition above about 12%;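 further: 0% = vehicle wells of infected cells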
Tat export inh = E. coli Tat transport inhibition | E. coli MC4100 TorA-mCherry Tat export, fluorescence | inhibition, % at 10 µM | 340,000 tested, 0.036% active | AID 488895;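 active means mean replicate inhibition at least 50% and at least half of replicates individually reaching 50%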;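 further: exported cargo escapes ClpAP degradation while cytoplasmic cargo is degraded and loses fluorescence; 0% = median of neutral control wells and 100% = median of NaSCN control wells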
AddAB confirm = growth loss of T4-infected E. coli expressing H. pylori AddAB, confirmed. shares compounds with AddAB inh. E. coli V3065 expressing H. pylori AddAB, T4 phage, OD; T4 phage with gene 2 nonsense mutations. inhibition, % at 11.9 µM. 880 tested, 64% active. AID 488942;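 active means mean inhibition above a set limit taken from the earlier primary screen, cut at about 13% in these data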;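 further: higher means less bacterial growth since AddAB block lets phage replicate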
RecBCD counter = AddAB counter-screen: growth loss of RecBCD+ E. coli infected with mutant T4 phage; shares compounds with AddAB inh; E. coli V66 + mutant T4 phage, OD growth; inhibition, % at 11.9 µM; 880 tested, 73% active;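 active means mean inhibition above the mean of solvent-only control wells plus 3 SD, cut at about 4% in these data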;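 further: optical density read after an 18 h incubation at 37 °C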
Bact viability = counter-screen: bacterial growth inhibition; shares compounds with AddAB inh; bacterial viability, absorbance (AddAB counterscreen); inhibition, % at 11.9 µM; 880 tested, 35% active; AID 488956; in the data active means inhibition above about 25%
* hit, by the source's call; i = inactive; · = not tested or not shown.

SMILES | phage Ecoli inh | E coli growth-1 | E coli growth-2 | AddAB inh | Tat export inh | others
CC(C)CC(NC(=O)c1[nH]cnc1C(=O)NC(C)C(=O)OCc1ccccc1)C(=O)OCc1ccccc1 (stereo unspecified) | · | 0.66 | · | · | ·
CC(C)CC(CSc1ccccc1)N1CCN(CCc2ccccc2)CCC1=O (stereo unspecified) | · | 0.7 | · | · | ·
S=C(Nc1ccc(Oc2ccc(NC(=S)NC3CCCCC3)cc2)cc1)NC1CCCCC1 | 0 | 0.68 | 5 | 4 | 2
O=C(NC(c1ccc(Cl)cc1)c1c(O)ccc2ccccc12)c1ccccc1 (stereo unspecified) | 7 | 0.67 | 2 | 14* | 3 | AddAB confirm=1;RecBCD counter=2;Bact viability=-2
O=C(Cc1cccs1)NCCn1ccc2ccccc21 | 3 | 0.77 | 95* | 99* | 7 | AddAB confirm=-1;RecBCD counter=2;Bact viability=-1
CN(C)CCOc1ccc(-c2c(-c3ccsc3)sc3ccccc23)cc1 | 2 | · | -2 | -1 | 9
CCCCCCn1c2c(c(=N)c3c1CCC3)CCC2 | 3 | 0.6 | 1 | 2 | -10
c1ccc(N2CCN(c3nc(NCc4ccco4)c4ccccc4n3)CC2)cc1 | 2 | 0.7 | 0 | 7 | 0
Cc1cc(/C=N/NC(=O)c2ccccc2F)c(C)n1-c1ccccc1 | 4 | · | -1 | 131* | 1 | AddAB confirm=1;RecBCD counter=2;Bact viability=0
Cc1ccc2nc(/C(C#N)=C\c3ccc([N+](=O)[O-])o3)[nH]c2c1 | 6 | 0.6 | 10* | 43* | -18 | AddAB confirm=67*;RecBCD counter=5.2*;Bact viability=15
CC(C)(C)OC(=O)NC(COCc1ccccc1)C(=O)NC(CO)C(O)C1CC1C(=O)NC1CCCCC1 (stereo unspecified) | · | 0.69 | · | · | ·
O=C1OCC(CO)(CO)N=C1NNc1ccc(Cl)c(Cl)c1 | 7 | 0.18* | -1 | 1 | 1
COc1ccc(OC)c(C2=CC(=O)CC(c3ccc4c(c3)OCO4)C2)c1 (stereo unspecified) | · | 0.66 | · | · | ·
Cc1ccccc1NC(=O)c1ccc([N+](=O)[O-])o1 | 10 | 0.65 | 11* | 24* | -9 | AddAB confirm=31*;RecBCD counter=6.7*;Bact viability=12
Cc1cc(C(F)(F)F)n2ncc(C(=O)O)c2n1 | 4 | 0.76 | 6 | 17* | -4 | AddAB confirm=-2;RecBCD counter=1;Bact viability=0
O=C(Nc1nc(-c2cccs2)c(C(=O)C(F)(F)F)s1)c1ccco1 | 6 | 0.67 | 96* | 99* | 1 | AddAB confirm=-3;RecBCD counter=0;Bact viability=-1
COc1cccc(Cn2nnc(C(=O)NCc3ccc(F)cc3)c2N)c1 | 4 | 0.74 | 9 | 21* | -4 | AddAB confirm=1;RecBCD counter=0;Bact viability=-4
O=C(OC[C@H]1O[C@@H](OC(=O)c2cc(O)c(O)c(OC(=O)c3cc(O)c(O)c(O)c3)c2)[C@H](OC(=O)c2cc(O)c(O)c(OC(=O)c3cc(O)c(O)c(O)c3)c2)[C@@H](OC(=O)c2cc(O)c(O)c(OC(=O)c3cc(O)c(O)c(O)c3)c2)[C@@H]1OC(=O)c1cc(O)c(O)c(OC(=O)c2cc(O)c(O)c(O)c2)c1)c1cc(O)c(O)c(OC(=O)c2cc(O)c(O)c(O)c2)c1 | · | · | 30* | 28* | ·
CCC1=C2CCC3C(=O)N(CC)C(=O)C3C2[C@@]2(Cc3ccccc3)C(=NCc3ccccc3)OC(=O)N2C1=O (stereo partly specified) | · | 0.67 | · | · | ·
O=C1c2ccccc2NC(c2ccc(-c3cccs3)o2)N1O (stereo unspecified) | 9 | 0.69 | 6 | 5 | -10
CC(C)(C)C1COC(=O)CCCCC=CCC(CC(=O)NCCO)C(=O)N1 (stereo unspecified) | · | 0.71 | · | · | ·
CCOC(=O)c1c(C)nc(C)c2c(=O)oc3ccccc3c12 | 1 | 0.69 | 99* | 98* | 8 | AddAB confirm=-3;RecBCD counter=-2;Bact viability=-3
O=C(Cn1cc(C(=O)c2ccco2)c2ccccc21)Nc1ccccc1 | 10 | 0.65 | 16* | 17* | -7 | AddAB confirm=10;RecBCD counter=11*;Bact viability=12
CCOc1cccc(/C=N/Nc2ccc(S(=O)(=O)N(CC)CC)cn2)c1O | 13* | · | 12* | 12 | -5
COC(=O)c1cc(S(=O)(=O)NCc2ccc(F)cc2)cn1C | 2 | 0.74 | 5 | 15* | -1 | AddAB confirm=-1;RecBCD counter=1;Bact viability=-2
SMILES | phage Ecoli inh | E coli growth-1 | E coli growth-2 | AddAB inh | Tat export inh | others
Cc1ccc(NC(=O)Nc2ccccc2)cc1[N+](=O)[O-] | 9 | 0.54 | 5 | 6 | 2
O=C1C=C(O)c2c(O)cc(O)c(O)c2C1=O | 10 | 0.77 | 9 | 13* | 22 | AddAB confirm=14*;RecBCD counter=9.8*;Bact viability=14
COc1ccc(-c2ccc(-c3noc(-c4ccccc4OC)n3)c(OC)n2)cc1 | 1 | 0.72 | 0 | 3 | 53*
O=C(CSc1ccc(-c2ccccn2)nn1)Nc1ccc(F)c(F)c1 | 8 | 0.69 | 14* | 14* | 17 | AddAB confirm=7;RecBCD counter=9.7*;Bact viability=7
NS(=O)(=O)c1cc2c(cc1Cl)NCNS2(=O)=O | 3 | 0.71 | 38* | 55* | -9 | AddAB confirm=100*;RecBCD counter=6.2*;Bact viability=75*
O=C(COC(=O)Cc1n[nH]c(=O)c2ccccc12)Nc1c(Cl)cccc1C(F)(F)F | 7 | 0.61 | 27* | 56* | -3 | AddAB confirm=-1;RecBCD counter=0;Bact viability=-2
Nc1ccc2c(c1)N1CCN=C1S2 | 2 | 0.64 | 3 | 2 | -11
CC1CC2C3CCC4=CC(=O)C=C[C@]4(C)[C@@]3(Cl)C(O)C[C@]2(C)[C@@]1(OC(=O)c1ccco1)C(=O)CCl (stereo partly specified) | · | 0.69 | · | · | ·
CCC1=C(OC(=O)N(CC)CC)N2C(=O)OC(=NCC3CC3)[C@]2(Cc2ccccc2)C2C1=CCC1C(=O)N(C)C(=O)C12 (stereo partly specified) | · | 0.7 | · | · | ·
CC(C)CCN(C)C1CCN(C(=O)Nc2c(F)cccc2F)CC1 | 4 | 0.72 | 5 | 28* | -1 | AddAB confirm=-3;RecBCD counter=1;Bact viability=-1
CC(=O)NC(c1cc(Cl)c2cccnc2c1O)C1CC1 (stereo unspecified) | 6 | 0.68 | 3 | 0 | 0
COc1c(N2CCN[C@H](C)C2)c(F)cc2c(=O)c(C(=O)O)cn(C3CC3)c12 | · | · | 103* | 102* | · | AddAB confirm=100*;RecBCD counter=100*;Bact viability=101*
O=C1CCCCC=CCC(CC(=O)N(CCO)Cc2ccccc2)C(=O)NC(Cc2ccccc2)CO1 (stereo unspecified) | · | 0.7 | · | · | ·
CCOCCCn1c(SC(C(=O)Nc2cc(C)ccc2C)c2ccccc2)nnc1-c1ccc(Cl)cc1 (stereo unspecified) | 1 | 0.78 | 68* | 33* | -3 | AddAB confirm=2;RecBCD counter=-1;Bact viability=-3
COc1ccc(NC(=O)N(C)CC2Oc3c(NS(=O)(=O)c4ccc(OC)cc4)cccc3C(=O)N(C(C)CO)CC2C)cc1 (stereo unspecified) | · | 0.69 | · | · | ·
CO/N=C(/C(=O)N[C@@H]1C(=O)N2C(C(=O)O)=CCS[C@H]12)c1cnc(N)s1 | · | · | 100* | 100* | ·
C=C1CCN(C(C(=O)NCc2ccccc2)C(C)C)S(=O)(=O)c2ccccc21 (stereo unspecified) | · | 0.7 | · | · | ·
CC(C)CC1CN=C(Nc2ccccc2)N1CCCC1CCCCC1 (stereo unspecified) | · | 0.67 | · | · | ·
CCNc1c([N+](=O)[O-])c(=O)oc2ccccc12 | 5 | 0.61 | 8 | 13* | 4 | AddAB confirm=29*;RecBCD counter=2;Bact viability=3
CN(C)c1ccc(C=c2c3ccccc3n3c2cc(-c2ccc(Cl)cc2)[n+]3C)cc1 | -1 | · | · | · | i
CCS(=O)(=O)c1ccc(OC)c(N=Nc2ccc(O)c3ncccc23)c1 | 7 | 0.66 | 6 | 8 | -9
COC1C=COC2(C)Oc3c(C)c(O)c4c(O)c(c(CN5CCN(C)CC5)c(O)c4c3C2=O)NC(=O)C(C)=CC=CC(C)C(O)C(C)C(O)C(C)C(OC(C)=O)C1C (stereo unspecified) | 1 | · | · | · | 8
